# Screens from PubChem.
# PKA-R2B act = activates the human PKA-R2B holoenzyme complex. P22694+P31323. PKA-R2B holoenzyme dissociation, Cy5-IP20 fluorescence polarization; R2B truncated from residue 108, S112A mutant; 0% DMSO only, 100% 113 µM cGMP. activation, % at 11.4 µM. actives 0.079% (n = 340,000). AID 504700;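 active means activation above a cutoff set at the mean over all compounds plus 3 SD, cut at about 18% in these data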;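 further: higher means more holoenzyme dissociation and a rise in polarization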
# Neddylation inh = blocks human cullin neddylation; P61081+Q13564; TR-FRET cullin neddylation, biochemical; inhibition, % at 25 µM; actives 0.58% (n = 360,000); in the data active means inhibition above about 36%
# Rpn11 inh = inhibitors of human proteasome Rpn11. actives 0.59% (n = 360,000). human 26S proteasome, Ub4-pepOG fluorescence polarization; 20S core pre-blocked with epoxomicin. calls only at 20 µM. O00487;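 active means inhibition at 20 µM, scaled to each plate's controls, above about 33%, limit read from the data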
# Target sequence (O00487 whole entry, looked up): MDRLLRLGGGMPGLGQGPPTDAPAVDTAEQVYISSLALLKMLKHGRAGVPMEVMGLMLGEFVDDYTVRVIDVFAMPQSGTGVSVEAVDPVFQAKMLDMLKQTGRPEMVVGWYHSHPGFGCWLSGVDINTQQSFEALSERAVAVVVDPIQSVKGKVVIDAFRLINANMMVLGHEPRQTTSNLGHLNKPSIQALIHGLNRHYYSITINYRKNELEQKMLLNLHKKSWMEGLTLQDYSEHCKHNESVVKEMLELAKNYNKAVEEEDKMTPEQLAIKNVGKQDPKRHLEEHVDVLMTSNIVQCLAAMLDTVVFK
# PKA-R1A act = activates the PKA-R1A holoenzyme complex; P00514+P68181; PKA-R1A dissociation, Cy5-IP20 fluorescence polarization; scaled: DMSO 0%, 113 µM cGMP 100%; activation, % at 11.4 µM; actives 0.083% (n = 340,000); AID 504707;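 active means percent activation above the mean of all tested compounds plus 3 SD, cut at about 19% in these data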;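 further: higher means more PKAc released from R1A so a rise in polarization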
# Rpn11 confirm = Rpn11 inhibition confirmation, single concentration; shares compounds with Rpn11 inh; purified human 26S proteasome, Ub4-pepOG fluorescence polarization; proteasome pretreated with epoxomicin; inhibition, % at 20 µM; actives 29% (n = 1,900); AID 602318
# MMP-2 inh = counter-screen for RPN11 inhibitors: inhibition of human MMP-2 | shares compounds with Rpn11 inh | recombinant MMP-2, FRET peptide cleavage fluorescence | inhibition, % at 20 µM | actives 4% (n = 1,900) | AID 602330;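 further: human MMP-2 activated beforehand with APMA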
# Thrombin FP = thrombin (bovine) inhibition counter-screen; shares compounds with Rpn11 inh; bovine thrombin cleavage of Ub4-pepOG, fluorescence polarization; inhibition, % at 20 µM; actives 13% (n = 1,900);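 active means mean inhibition at least 40% at 20 µM, or signal 3 deviations below plate average, so some actives read negative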;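 further: plate controls were thrombin with DMSO for no effect and buffer wells lacking thrombin for full effect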
# Neddyl inh conf = confirmation of human cullin neddylation inhibitors | shares compounds with Neddylation inh | TR-FRET cullin neddylation biochemical assay | calls only at 25 µM | actives 13% (n = 1,800) | AID 652217;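 further: neddylation substrate is the cullin 1 ring ligase complex with SKP2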
# An asterisk follows results filed as active; i = inactive; · = not tested or not shown; + = active, no number. Only some compounds are listed: those with a hit (about 1.3% of all), similar ones and a draw of the others. Unless noted, no stated cut-off is given here; in the data, active means inhibition above about 40%; inactive means the rest.
SMILES,PKA-R2B act,Neddylation inh,Rpn11 inh,PKA-R1A act,Rpn11 confirm,MMP-2 inh,Thrombin FP,others
COC(=O)c1sc2nc(CN3CCN(c4ccc(OC)cc4)CC3)[nH]c(=O)c2c1C,5,-10,i,-9,·,·,·,
COc1ccc2cc3cc(C(=O)N4CCN(C5CCCCC5)CC4)oc3nc2c1,-7,·,i,-11,·,·,·,
S=c1[nH]nc(-c2cc(-c3ccccc3)n[nH]2)n1/N=C/c1ccccc1,-4,12,i,-4,·,·,·,
O=C(Nc1nc2ccc(S(=O)(=O)N3CCCCC3)cc2s1)c1cccnc1,-1,29,+,-11,6,-9,-2,
CCN(CC)CCOC(=O)c1ccc(N/C=C(/C#N)c2nc(-c3ccc(OC)cc3)cs2)cc1,2,62*,+,-12,55*,-144,77*,Neddyl inh conf=i
CN1CCc2c(sc(NC(=O)c3ccc(S(=O)(=O)N4CCCC4)cc3)c2C(N)=O)C1,6,-5,·,-7,·,·,·,
CCCOc1ccc(C(=O)NC(=S)N2CCN(c3cc4c(cc3F)c(=O)c(C(=O)O)cn4CC)CC2)cc1,2,40*,+,5,-7,-19,-10,Neddyl inh conf=i
Cc1cc(Nc2cc(C(=O)O)ccc2C)n2ncnc2n1,-9,8,i,9,·,·,·,
COc1ccc(CCNC(=O)CS(=O)Cc2nc(-c3cccs3)oc2C)cc1OC (stereo not drawn),7,7,+,5,12,-6,13,
Cc1cc(N/N=C/c2cccc(Cl)c2)nc(NCc2ccccc2)n1,-2,16,i,-8,·,·,·,
COC(=O)CN1C(=S)N(c2ccc(Cl)cc2)C(=O)C1CC(=O)Nc1ccccc1 (stereo not drawn),-4,-2,i,6,·,·,·,
O=C(CCCn1nnnc1CN1CCOCC1)N1CCN(c2ccccc2F)CC1,3,-9,i,-4,·,·,·,
OCC1OC(c2ccccc2)OC2COC(c3ccccc3)OC12 (stereo not drawn),-1,-8,i,-10,·,·,·,
COc1cc(/C=C2/SC(=S)N(CC(=O)Nc3nc4ccccc4s3)C2=O)cc(OC)c1OC,3,3,+,-4,52*,16,28,
NC(=O)CC(NC(=O)Cc1ccc(Br)cc1)c1ccc(NCCc2ccc(Cl)cc2)c([N+](=O)[O-])c1 (stereo not drawn),-1,-33,+,1,33,5,-1,
O=C(NCc1ccc(F)cc1)c1cccc2c1C(=O)c1ccc(N3CCC(N4CCCCC4)CC3)cc1S2(=O)=O,0,-40,·,-4,·,·,·,
Cc1c(C(=O)N2CCC(C(N)=O)CC2)oc2ccc(Br)cc12,-2,-4,i,4,·,·,·,
COC(=O)c1ccc(NC(=O)Cn2nc(-c3ccncc3)nc2SCC(=O)Nc2nccs2)cc1,-13,-17,+,-5,22,-14,7,
O=C(Nc1ccc(-n2cnnn2)cc1)c1cn2ccccc2n1,-10,52*,+,-7,36,-112,-15,Neddyl inh conf=i
COc1cc(-c2nc3cccc(C)n3c2NCC2CCCO2)ccc1O (stereo not drawn),-3,·,+,3,1,-30,+,
CC(=O)Nc1cccc(NC(=O)C(=O)c2cn(CC(=O)N3CCCC3)c3ccccc23)c1,1,-23,i,-3,·,·,·,
CCOc1ccc(NC(=O)/C=C/c2ccc(OC)cc2)c([N+](=O)[O-])c1,-3,-16,+,-2,-16,-26,-20,
COc1ccccc1NC(=O)CSc1ccc(-c2ccc(-n3cccn3)cc2)nn1,-2,1,+,-7,117*,-13,3,
COc1ccc(-c2csc(-n3ncc(-c4ccccn4)c3N)n2)cc1,-1,0,i,1,·,·,·,
O=S(=O)(Nc1nc2ccccc2nc1Nc1ccc2c(c1)OCO2)c1ccc(F)cc1,4,38*,+,-3,14,6,-17,Neddyl inh conf=i
N#C/C(=C\c1ccc(OC(=O)c2ccc(Cl)s2)cc1)c1nc2ccccc2[nH]1,-5,-8,+,2,-12,0,-33,
O=C(N/N=C/c1sc(N2CCOCC2)nc1-c1ccccc1)c1ccccc1O,8,49*,+,-7,12,-34,-8,Neddyl inh conf=i
O=C(N/N=C/C=C/c1ccccc1)c1cc2c(ccc3ccccc32)o1,9,·,+,-4,-10,2,-28,
